# Assay results from PubChem BioAssay.
# Unmarked numbers belong to inactive results. The list shows a part of the results. Calls of active or inactive are those of the source. Unless noted, no stated cut-off is given here; in the data, active means activation above about 8.9%; inactive means the rest.
# What was measured:
# [1] = tested on: HIV-1 integrase (multimerization); experiment: stimulation of HIV-1 integrase oligomerization – biochemical, TR-FRET, counter-screen for LEDGF/p75 integration inhibitor project (AID 1053131); conditions: TR-FRET HIV-1 integrase multimerization, at 7.7 µM, active compounds read high
# [2] = compounds disturbing TR-FRET signal readout – biochemical, HIV-1 IN multimerization, artefact control for LEDGF/p75-dependent integration inhibitor project, confirmation (AID 1053135;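 active means inhibition above the mean over all tested compounds plus 3 SD, which no compound reached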;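 further: 0% = integrase with antibodies and DMSO and 100% = antibodies without integrase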); conditions: TR-FRET optical interference counterscreen, at 7.7 µM, active compounds read high
# [3] = tested on: HIV-1 integrase / human LEDGF/p75 complex; experiment: blockers of LEDGF/p75-dependent integrase activity – biochemical, TR-FRET, confirmation (AID 1053136; in the data active means inhibition above about 14%); conditions: TR-FRET LEDGF/p75-dependent HIV-1 integration, at 3.7 µM, active compounds read high
# [4] = suppression of KLF5 promoter-driven luciferase – DLD-1 cells, luminescence, confirmation (AID 1834;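 active means inhibition above a set limit taken from the earlier primary screen, cut at about 63% in these data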;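 further: 0% = DMSO wells and 100% = LY294002 at 200 µM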); conditions: DLD-1 KLF5 promoter firefly luciferase reporter, at 4 µM, active compounds read high
# [5] = IEC-6 intestinal cell killing – luminescence, triplicate, cytotoxicity control for KLF5 inhibitor project (AID 1905; in the data active means inhibition above about 23%;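 further: cells exposed to compounds for 48 hours before viability read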); conditions: IEC-6 rat intestinal cells, viability luminescence; at 4 µM; active compounds read high
# [6] = target: Glutathione S-transferase omega-1 (Homo sapiens) (UniProt P78417); experiment: recombinant GSTO1 blockers, retest – biochemical, fluorescence polarization, triplicate, counter-screen for RBBP9 inhibitor project, confirmation (AID 2176;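 active means inhibition above the primary screen's cutoff, its mean inhibition plus 3 SD, cut at about 35% in these data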;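 further: loss of polarization as inhibitors block binding of rhodamine sulfonate ester activity probe; 0% = GSTO1 with DMSO and 100% = wells lacking GSTO1 enzyme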); conditions: recombinant GSTO1, probe fluorescence polarization; at 5.96 µM; active compounds read high
# [7] = target: Platelet-activating factor acetylhydrolase (Homo sapiens) (UniProt Q13093); experiment: inhibition of plasma PAF acetylhydrolase – biochemical, fluorescence polarization, human, confirmation (AID 463230;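 active means mean inhibition of the triplicate above the hit cutoff set for the earlier primary screen, cut at about 25% in these data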;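 further: 0% = enzyme with DMSO and 100% = wells lacking pPAFAH enzyme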); conditions: recombinant pPAFAH, FP-Rh probe fluorescence polarization; at 3.39 µM; active compounds read high
# [8] = reduced OD of T4-infected AddAB+ E. coli – absorbance, E. coli V3065, T4 phage, triplicate, AddAB inhibitor project, confirmation (AID 488942;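 active means mean inhibition above a set limit taken from the earlier primary screen, cut at about 13% in these data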;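 further: higher means less bacterial growth since AddAB block lets phage replicate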); conditions: E. coli V3065 expressing H. pylori AddAB, at 11.9 µM, active compounds read high, T4 phage with gene 2 nonsense mutations
# [9] = reduced OD of phage-infected RecBCD+ V66 E. coli – absorbance, mutant T4 phage, counter-screen for AddAB inhibitor project (AID 488955;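 active means mean inhibition above the mean of solvent-only control wells plus 3 SD, cut at about 4% in these data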;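 further: optical density read after an 18 h incubation at 37 °C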); conditions: OD growth, at 11.9 µM, active compounds read high
# [10] = bacterial growth inhibitors – absorbance, counter-screen for AddAB inhibitor project, confirmation (AID 488956; in the data active means inhibition above about 25%); conditions: bacterial viability, absorbance (AddAB counterscreen); at 11.9 µM; active compounds read high
# [11] = reduced OD of V66 E. coli with T4 gene 2 phage – absorbance, RecBCD inhibitor project, confirmation (AID 651982;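 active means mean inhibition over triplicates exceeding the hit threshold derived in the original primary screen, cut at about 11% in these data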); conditions: E. coli V66 + T4 2- phage, growth OD; at 11.9 µM; active compounds read high
# [12] = bacterial growth inhibition – absorbance, high throughput, counter-screen for RecBCD inhibitor project (AID 651983; in the data active means inhibition above about 20%;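 further: E. coli strain V66 grown with compound alone and no phage infection; 0% = bacteria with DMSO vehicle only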); conditions: E. coli viability, absorbance (OD) growth; at 11.9 µM; active compounds read high
# [13] = reduced optical density, T4-challenged addAB+ bacteria – absorbance, E. coli V3065, T4 phage, counter-screen for RecBCD inhibitor project, confirmation (AID 651984;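 active means mean inhibition above the solvent-only control wells' mean plus 3 SD, cut at about 22% in these data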;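 further: higher means less bacterial growth from phage killing when AddAB is blocked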); conditions: E. coli expressing H. pylori AddAB + T4 phage, OD growth; at 11.9 µM; active compounds read high; gene 2 mutant T4, recBCD-deleted host
# [14] = tested on: Fam108b (Abhd17b) serine hydrolase [Mus musculus]; experiment: inhibition of Fam108b (Abhd17b) hydrolase – biochemical, fluorescence polarization, triplicate, counter-screen for RBBP9 inhibitor project, confirmation (AID 1978;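 active means inhibition above a limit from the primary screen, the mean over all compounds plus 3 SD, cut at about 19% in these data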;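 further: 0% = median of active Fam108b wells and 100% = catalytically dead S170A mutant; inhibitors free the probe so polarization falls as inhibition rises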); conditions: recombinant Fam108b, FP-Rh probe fluorescence polarization; at 9.51 µM; active compounds read high
# [15] = target: Protein-arginine deiminase type-4 (Homo sapiens) (UniProt Q9UM07); experiment: protein arginine deiminase 4 blockade, retest – biochemical, fluorescence polarization, confirmation (AID 488796;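 active means mean inhibition across replicates above the hit cutoff set by the earlier primary screen, cut at about 15% in these data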;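 further: inhibitors block active-site labeling by the probe so polarization falls; 0% = PAD4 with probe and DMSO and 100% = probe without PAD4 enzyme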); conditions: recombinant PAD4, RCA probe fluorescence polarization; at 6.36 µM; active compounds read high
# [16] = target: Protein phosphatase methylesterase 1 (Homo sapiens) (UniProt Q9Y570); experiment: human PME-1 methylesterase inhibition confirmation – biochemical, fluorescence polarization, FP-Rh probe, triplicate (AID 2171;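 active means inhibition above the hit cutoff set in the earlier primary screen, cut at about 27% in these data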;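 further: 0% = enzyme with DMSO and 100% = wells lacking PME-1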); conditions: recombinant PME-1, FP-Rh probe fluorescence polarization; at 5.9 µM; active compounds read high
# Protein phosphatase methylesterase 1 (Homo sapiens), sequence (Q9Y570 whole entry, looked up): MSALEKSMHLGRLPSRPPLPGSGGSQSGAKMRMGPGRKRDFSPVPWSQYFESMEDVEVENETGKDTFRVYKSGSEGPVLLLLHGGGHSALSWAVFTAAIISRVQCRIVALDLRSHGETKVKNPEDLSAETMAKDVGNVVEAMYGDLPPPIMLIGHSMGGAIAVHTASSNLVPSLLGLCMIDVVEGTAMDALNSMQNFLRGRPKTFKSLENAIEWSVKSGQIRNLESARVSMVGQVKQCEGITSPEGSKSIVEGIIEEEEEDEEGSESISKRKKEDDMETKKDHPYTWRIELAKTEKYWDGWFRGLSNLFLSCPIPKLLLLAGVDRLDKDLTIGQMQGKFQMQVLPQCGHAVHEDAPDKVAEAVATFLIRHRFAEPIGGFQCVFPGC
# Glutathione S-transferase omega-1 (Homo sapiens), sequence (P78417 whole entry, looked up): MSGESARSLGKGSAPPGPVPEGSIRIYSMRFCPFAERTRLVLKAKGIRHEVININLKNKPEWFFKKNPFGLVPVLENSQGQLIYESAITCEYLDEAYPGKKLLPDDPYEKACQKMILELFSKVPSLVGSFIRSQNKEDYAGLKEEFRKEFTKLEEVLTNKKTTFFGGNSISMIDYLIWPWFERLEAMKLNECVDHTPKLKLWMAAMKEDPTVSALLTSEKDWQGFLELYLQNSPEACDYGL
# Protein-arginine deiminase type-4 (Homo sapiens), sequence (Q9UM07 whole entry, looked up): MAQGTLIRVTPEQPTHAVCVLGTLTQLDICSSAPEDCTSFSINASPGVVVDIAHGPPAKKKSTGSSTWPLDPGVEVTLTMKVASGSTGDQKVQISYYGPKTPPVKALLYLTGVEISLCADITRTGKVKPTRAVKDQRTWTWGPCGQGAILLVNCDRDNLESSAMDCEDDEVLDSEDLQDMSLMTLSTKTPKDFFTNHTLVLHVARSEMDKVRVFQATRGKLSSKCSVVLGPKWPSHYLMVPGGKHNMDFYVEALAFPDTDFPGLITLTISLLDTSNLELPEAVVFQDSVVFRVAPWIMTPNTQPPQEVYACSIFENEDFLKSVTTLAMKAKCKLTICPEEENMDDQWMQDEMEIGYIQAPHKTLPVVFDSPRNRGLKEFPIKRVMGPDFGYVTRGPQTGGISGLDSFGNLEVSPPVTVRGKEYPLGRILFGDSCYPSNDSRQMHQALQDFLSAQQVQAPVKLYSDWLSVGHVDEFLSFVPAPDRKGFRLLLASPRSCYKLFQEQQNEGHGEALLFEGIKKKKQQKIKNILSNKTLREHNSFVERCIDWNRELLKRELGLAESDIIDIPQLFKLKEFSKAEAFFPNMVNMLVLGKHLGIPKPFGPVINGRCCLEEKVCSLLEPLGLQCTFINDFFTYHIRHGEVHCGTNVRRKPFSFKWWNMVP
# Platelet-activating factor acetylhydrolase (Homo sapiens), sequence (Q13093 whole entry, looked up): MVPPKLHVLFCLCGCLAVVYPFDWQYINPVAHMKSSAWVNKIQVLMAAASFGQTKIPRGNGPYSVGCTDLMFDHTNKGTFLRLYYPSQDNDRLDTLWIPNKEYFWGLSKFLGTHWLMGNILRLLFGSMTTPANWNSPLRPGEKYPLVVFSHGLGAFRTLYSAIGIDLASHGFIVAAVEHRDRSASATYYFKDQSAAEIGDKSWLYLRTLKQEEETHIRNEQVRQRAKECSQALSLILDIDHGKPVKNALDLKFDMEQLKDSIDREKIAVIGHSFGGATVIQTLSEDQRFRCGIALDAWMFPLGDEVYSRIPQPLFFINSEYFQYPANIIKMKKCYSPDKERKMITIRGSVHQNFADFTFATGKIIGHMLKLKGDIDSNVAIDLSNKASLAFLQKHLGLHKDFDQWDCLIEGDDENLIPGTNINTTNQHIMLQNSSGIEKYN
compound,measurement,setting,value
O=C(c1cccc(C(F)(F)F)c1)N1CC[C@H]2[C@H](CCCN2Cc2cc(F)cc(F)c2)C1,activation,[1],0.05%
same,inhibition,[2],-0.14%
same,inhibition,[3],-8.63%
CCOC(=O)c1ccc(NC(=O)CSc2ncccn2)cc1,activation,[1],-0.25%
same,inhibition,[2],1.28%
same,inhibition,[3],-6.96%
O=C1OC(/C=C/c2ccccc2)=NC/1=C/c1ccco1,activation,[1],-0.93%
same,inhibition,[2],4.71%
same,inhibition,[3],-2.29%
O=C(Nc1nnc(-c2ccco2)o1)c1ccc(S(=O)(=O)N2CCOCC2)cc1,activation,[1],0.8%
same,inhibition,[2],-4.01%
same,inhibition,[3],-5.04%
COc1ccc(Cn2cc(CN3CCS(=O)(=O)N(Cc4ccc(-c5cccc(Cl)c5)cc4)C(C)C3=O)nn2)cc1 (stereo unspecified),activation,[1],-2.68%
same,inhibition,[2],13.6%
same,inhibition,[3],-1.87%
CCc1cc2c(SCC(=O)Nc3ncc(Cl)c(C)c3Cl)ncnc2s1,activation,[1],-0.15%
same,inhibition,[2],0.78%
same,inhibition,[3],0.88%
O=C(O)CCC(=O)Nc1ccc(N2CCOCC2)cc1,activation,[1],0.12%
same,inhibition,[2],-0.6%
same,inhibition,[3],1.39%
CC(=NCc1ccc2c(c1)OCO2)C1=C(O)c2ccccc2C1=O,activation,[1],0.56%
same,inhibition,[2],-2.08%
same,inhibition,[3],-0.38%
CCCCNC(=O)OC1CC2CC1[C@H]1CCCCN1C2=O (stereo partly specified),activation,[1],-0.71%
same,inhibition,[2],3.63%
same,inhibition,[3],-1.12%
Oc1cc(O)c2c(c1)OC(c1ccc(O)c(O)c1)C(O)C2 (stereo unspecified),activation,[1],10.4% (active)
same,inhibition,[2],-52.5%
same,inhibition,[3],-0.79%
CN(Cc1ccc(F)cc1)C(=O)CN1C(=O)c2ccccc2S1(=O)=O,activation,[1],-1.2%
same,inhibition,[2],4.33%
same,inhibition,[3],-12.2%
Cc1cc(C)c2nc(-c3ccco3)cc(C(=O)O)c2c1,activation,[1],2.58%
same,inhibition,[2],-12.9%
same,inhibition,[3],63.6% (active)
Oc1cccc(/C=N/Nc2ccc(Cl)nn2)c1O,inhibition,[4],93.5% (active)
same,inhibition,[5],0.35%
same,inhibition,[6],7.85%
same,inhibition,[7],29.2% (active)
same,inhibition,[8],42.9% (active)
same,inhibition,[9],15.7% (active)
same,inhibition,[10],20.9%
same,inhibition,[11],7.26%
same,inhibition,[12],9.97%
same,inhibition,[13],26% (active)
same,activation,[1],10.1% (active)
same,inhibition,[2],-36.1%
same,inhibition,[3],10.1%
CSc1nc(N)c(C#N)c(-c2ccccc2Cl)c1C#N,activation,[1],-0.67%
same,inhibition,[2],3.41%
same,inhibition,[3],0.36%
Oc1c(CN2CCOCC2)ccc(CN2CCOCC2)c1O,activation,[1],-0.48%
same,inhibition,[2],1.64%
same,inhibition,[3],15.7% (active)
O=C(NC1CCCCC1)N1CCc2[nH]c3ccccc3c2C1,activation,[1],1.36%
same,inhibition,[2],-6.83%
same,inhibition,[3],2.35%
COc1ccccc1C1C(C#N)=C(N)Oc2c1c(-c1ccccc1)nn2-c1ccccc1 (stereo unspecified),inhibition,[14],-8.81%
same,inhibition,[6],12.6%
same,inhibition,[15],2.3%
same,activation,[1],0.86%
same,inhibition,[2],-4.34%
same,inhibition,[3],1.22%
CCOC(=O)c1ccc(Nc2cc3ccccc3c(=O)[nH]2)cc1,inhibition,[16],53.9% (active)
same,activation,[1],-1.62%
same,inhibition,[2],8.23%
same,inhibition,[3],29.8% (active)
NC(=O)c1ccccc1NC(=O)c1ccccc1F,activation,[1],1.09%
same,inhibition,[2],-4.33%
same,inhibition,[3],-4.54%
CC1(C(=O)NS(=O)(=O)c2ccccc2)CCN1C(=O)Cc1ccc(-c2ccccc2)cc1 (stereo unspecified),activation,[1],-0.39%
same,inhibition,[2],2.02%
same,inhibition,[3],1.27%
O=C(COC(=O)CCC(=O)c1cccs1)NCc1ccco1,activation,[1],11.5% (active)
same,inhibition,[2],-58.1%
same,inhibition,[3],19.2% (active)
COc1ccc(C(=O)/C=C/c2ccc(-c3ccccc3)cc2)cc1CSCC(=O)O,activation,[1],-1.35%
same,inhibition,[2],6.82%
same,inhibition,[3],21.8% (active)
C=CCn1c2ccccc2c2nnc(SCc3[nH]c(=O)[nH]c3C(=O)CCCCC(=O)OCC)nc21,activation,[1],-0.48%
same,inhibition,[2],2.45%
same,inhibition,[3],24% (active)
O=S(=O)(Nc1ccc(O)c2ccccc12)c1ccc(OC(F)(F)F)cc1,inhibition,[6],38.2% (active)
same,inhibition,[15],15% (active)
same,activation,[1],1.57%
same,inhibition,[2],-5.75%
same,inhibition,[3],8.79%
COc1cc(/C=C2\CCCc3c2nc2ccccc2c3C(=O)O)cc(Cl)c1O,activation,[1],-1.15%
same,inhibition,[2],5.85%
same,inhibition,[3],-2.25%
